ATXN2 expr inh: ATXN2 expression inhibition; HEK-293 ATXN2-luciferase reporter, luminescence, 24 h; Potency, µM (top dose mostly 57 µM), for the others: top-dose activity change, negative = inhibition, usual class: inhibitors; 360,000 tested, 0.72% active; AID 1745845; also: % is scaled to controls: 0 for no effect and ±100 for the full control effect; nearly all actives have a fitted effect of over 55% in size
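ATXN2-luciferase reporter cells (luciferase flanked by upstream and downstream ATXN2 gene portions) were treated 24 h at 37 °C with compounds at up to 57 uM. SteadyGlo luminescence gave expression; GF-AFC fluorescence gave viability.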
ATXN viability: viability counter-screen for ATXN expression inhibitors; S2 cells (HEK-293 line with an ATXN2-luciferase reporter) viability, CellTiter-Fluor protease fluorescence, 24 h; Potency, µM (highest dose often 56.7 µM), most hits filed as cytotoxic; 400,000 tested, 0.49% active; also: nearly all actives have a fitted effect of over 40% in size
Nrf2 activator: activators of Nrf2 (ARE) signaling. AREc32 ARE-luciferase reporter (MCF7-derived line), luminescence, 24 h. Potency, µM (top dose mostly 46.1 µM), for inactives: top-dose activation, actives largely listed as activators. 410,000 tested, 0.31% active; also: % of control where 0% means no effect; nearly all actives have a fitted effect of over 65% in size
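Luminescent ARE reporter assay in AREc32_Fluc cells: overnight plating at 37 deg C, 24 hr compound incubation, Steady-Glo added, 30 min RT before reading.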
A549 tox: counter-screen for Nrf2 inhibitors: cytotoxicity in A549 cells; AID 504648; 390,000 tested, 0.16% active; Potency, µM (highest dose often 46 µM), without a hit: top-dose activity change, negative = cytotoxicity, usual class: inhibitors; A549 ARE-Fluc cells, CellTiter-Fluor viability, 18-24 h; also: % is scaled to controls: 0 for no effect and ±100 for the full control effect
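A549 ARE_Fluc cells in 5% FBS OPTI-MEM were exposed to compounds in concentration-response for 18-24 h at 37 deg C. Viability was read by CellTiter-Fluor fluorescence (Ex 405/Em 525) after 30 min, before the luciferase read.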
Nrf2 inh: blocks Nrf2 signaling; A549 ARE-Fluc reporter, luciferase luminescence, 18-24 h; AID 504444; 360,000 tested, 2.1% active; Potency, µM (highest dose often 46 µM), without a hit: top-dose activity change, negative = inhibition, usual class: inhibitors; also: % is scaled to controls: 0 for no effect and ±100 for the full control effect; nearly all actives have a fitted effect of over 60% in size
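In this cell-based qHTS, ARE-driven firefly luciferase in A549 cells reports Nrf2 activity; the luminescent signal after BugLite lysis is the measured value, with a prior CellTiter-Fluor read for cell health.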
The depositor's hits bear a star; [ ] = dose if it differs, or a comment. A selection: hits, their analogues and other compounds. The true share with any hit is near 2.9%. Calls follow the shape of the dose curve; as a rule, active = well fitted curve in the direction sought with a large enough effect; inconclusive = small, poorly fitted or top-dose-only effect, or another doubt; inactive = no such curve, though single readings can be large; an effect the other way counts as inactive or inconclusive. Potency is read from the fitted curve at half-maximal effect.

For Nc1nc(N)nc(-c2cccc([N+](=O)[O-])c2)n1 the results were ATXN2 expr inh 7%, ATXN viability inactive and Nrf2 activator 0%.
Cc1cccc(N2CCN(C(=O)c3cc(S(=O)(=O)N4CCCC4)cn3C)CC2)c1C was read as ATXN2 expr inh -24%, ATXN viability inactive, Nrf2 activator -2%, A549 tox -7% and Nrf2 inh 18µM*.
`Cc1cccc(N(C)S(=O)(=O)c2nnc(NC(=O)c3ccco3)s2)c1` gave ATXN viability inconclusive, Nrf2 activator -1%, A549 tox 2% and Nrf2 inh 2%.
Screening O=S(=O)(c1ccc(Cl)c(Cl)c1)c1snnc1-c1ccccc1 returned ATXN2 expr inh 28µM*, ATXN viability 13µM*, Nrf2 activator inconclusive, A549 tox inconclusive and Nrf2 inh -4%.
`COc1ccc(CCNC(=O)CSc2nccc(=O)[nH]2)cc1OC` gave ATXN2 expr inh -19%, ATXN viability inactive, Nrf2 activator 0%, A549 tox 12% and Nrf2 inh 8%.
Screening COc1ccccc1C(=O)NCCC(=O)Nc1ccc(S(=O)(=O)N2CCC(C)CC2)cc1 returned ATXN2 expr inh -11%, ATXN viability inactive, Nrf2 activator 0%, A549 tox -13% and Nrf2 inh 12µM*.
For Cc1cc(NC(=O)c2cccn2-c2nnc(N3CCCCC3)s2)ccc1Br the results were Nrf2 activator 4%, A549 tox -17% and Nrf2 inh inconclusive.
Screening N#Cc1nc(N)nc(N2CCCCC2)n1 returned A549 tox 1% and Nrf2 inh 18µM*.
For CCC1(c2ccccc2)NC(=O)N(CC(=O)Nc2cc(Cl)ccc2N2CCOCC2)C1=O (stereo unspecified) the results were ATXN2 expr inh 0%, ATXN viability inactive, Nrf2 activator 0%, A549 tox 2% and Nrf2 inh -4%.
Screening c1ccc(-c2nnc(SCC3CCCCO3)nc2-c2ccccc2)cc1 (stereo unspecified) returned ATXN2 expr inh 76%, Nrf2 activator 0%, A549 tox 6% and Nrf2 inh 4%.
CCN(CC)c1ccc(/C=N/NC(=O)CNC(=O)C2COc3ccccc3O2)c(O)c1 (stereo unspecified) was read as ATXN2 expr inh inconclusive, ATXN viability inactive, Nrf2 activator 0%, A549 tox -14% and Nrf2 inh 23µM*.
CC(/C=C1\SC(=S)N(NS(=O)(=O)c2ccc(C)cc2)C1=O)=C\c1ccccc1 was read as ATXN2 expr inh -3%, ATXN viability inconclusive, Nrf2 activator 6%, A549 tox -15% and Nrf2 inh -13%.
COC(=O)[C@@]1(Cc2ccc(F)cc2)[C@H]2c3cc(C(=O)N4CCCC4)n(Cc4ccc(Cl)c(C(F)(F)F)c4)c3C[C@H]2CN1C(=O)c1ccccc1 was read as ATXN2 expr inh 0%, ATXN viability inconclusive and Nrf2 activator 4%.
Screening CCc1ccn2cc(-c3cc(-c4ccccc4)no3)nc2c1 returned ATXN viability inconclusive, Nrf2 activator -3%, A549 tox -10% and Nrf2 inh inconclusive.
For Nc1c(Cl)ncnc1NCCc1ccc(O)cc1 the results were ATXN2 expr inh -16%, ATXN viability inactive, Nrf2 activator 0%, A549 tox -19% and Nrf2 inh 5.8µM*.
For CCCN(CCC)c1nc(-c2ccccn2)nc2ccccc12 the results were ATXN2 expr inh inconclusive, ATXN viability inconclusive, Nrf2 activator 8%, A549 tox -18% and Nrf2 inh 18µM*.
For CC(=O)c1sc(NC(=O)CCS(=O)(=O)c2ccccc2)nc1C the results were ATXN2 expr inh inconclusive, ATXN viability inconclusive, Nrf2 activator inconclusive, A549 tox inconclusive and Nrf2 inh 21µM*.
Screening C/C(=C/CCC(C)(O)C1CC[C@@]2(C)[C@@H]3CC=C4[C@@H](CC[C@H](O[C@H]5O[C@@H](CO)[C@H](O)[C@@H](O)[C@@H]5O)C4(C)C)[C@]3(C)C(=O)C[C@]12C)CO[C@@H]1O[C@H](CO)[C@@H](O)[C@H](O)[C@H]1O (stereo partly specified) returned ATXN2 expr inh 7%, ATXN viability inactive, Nrf2 activator 0%, A549 tox -5% and Nrf2 inh 4%.
Screening COc1ccccc1N1CCN(C(=O)c2cc3cc(F)ccc3[nH]2)CC1 returned ATXN2 expr inh -3%, ATXN viability inactive, Nrf2 activator 6%, A549 tox -2% and Nrf2 inh inconclusive.
COc1ccc(OC)c(CNS(=O)(=O)c2ccc3[nH]c4c(c3c2)CCCCC4)c1 was read as ATXN2 expr inh inconclusive, ATXN viability inconclusive, Nrf2 activator -1%, A549 tox -11% and Nrf2 inh 16µM*.
`O=C(O)CCn1c2c(c3ccccc31)CCCC2` gave ATXN2 expr inh 3%, ATXN viability inactive, Nrf2 activator 0%, A549 tox -1% and Nrf2 inh -6%.
Cn1c(=O)c2c(nc(NC3CCCCC3)n2CC(=O)C23CC4CC(CC(C4)C2)C3)n(C)c1=O was read as ATXN2 expr inh inconclusive, ATXN viability inconclusive, Nrf2 activator 2%, A549 tox 0% and Nrf2 inh -8%.
`O=C(NC(=S)Nc1cc(Cl)ccc1Cl)c1ccco1` gave ATXN viability inactive and Nrf2 activator 11µM*.
Screening COc1ccccc1NC(=O)CCCn1c(=S)[nH]c2ccccc2c1=O returned ATXN viability inactive, Nrf2 activator 4%, A549 tox -3% and Nrf2 inh -6%.
Cn1nnnc1Sc1ncnc2scc(-c3ccc([N+](=O)[O-])cc3)c12 was read as ATXN2 expr inh 7.1µM*, ATXN viability 16µM*, Nrf2 activator inconclusive, A549 tox inconclusive and Nrf2 inh 18µM*.
For Cc1c(CC(=O)N2CCN(C(=O)C3COc4ccccc4O3)CC2)c(=O)oc2cc(O)c(Cl)cc12 (stereo unspecified) the results were ATXN2 expr inh -5%, Nrf2 activator 0%, A549 tox 1% and Nrf2 inh 23µM*.
For COc1cccc(-c2cc(C(=O)Nc3ccc(F)cc3)[nH]n2)c1 the results were ATXN2 expr inh 77%, ATXN viability inactive, Nrf2 activator 7%, A549 tox 6% and Nrf2 inh 2.6µM*.
For O=[N+]([O-])c1ccc(Oc2ccc(S(=O)(=O)N3CCOCC3)cc2)cc1 the results were ATXN2 expr inh -26%, ATXN viability inactive, Nrf2 activator 1%, A549 tox -3% and Nrf2 inh 26µM*.
`CC(=O)c1cn(CCOc2cc(C)ccc2C)c2ccccc12` gave ATXN2 expr inh -24%, ATXN viability inactive, Nrf2 activator 2%[9.22 µM], A549 tox -1% and Nrf2 inh 6.5µM*.
